IL1B secr inh: qHTS for Inhibitors of Inflammasome Signaling: IL-1-beta AlphaLISA Primary Screen; actives 4.7% (n = 360,000); THP-1 LPS/ATP IL-1B secretion, AlphaLISA, 16 h; hits give low values; activity change, % at 57.5 µM; AID 743279, 2014; in the data active = activity change below about -50%; inconclusive = mostly about -30% to -49%
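Secreted IL-1B measured by AlphaLISA bead assay after 16 h compound exposure of THP-1 cells; compounds (final up to 57.5 uM) added 1 h before LPS (250 ng/mL) and ATP (1.25 mM) stimulation; lower signal means less secretion.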
HT1080NT lethal: qHTS for induction of synthetic lethality in tumor cells producing 2HG: qHTS for the HT-1080-NT fibrosarcoma cell line; HT-1080-NT fibrosarcoma viability, CellTiter-Glo ATP luminescence, 48 h; Potency, µM (highest dose often 46.1 µM), for inactives: at the highest dose activity, negative = less viability, hits mostly cytotoxic; actives 1.6% (n = 360,000);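 also: NT is the 2HG producing partner of a matched IDH1 knockdown line; potency is read from the fitted curve at half-maximal effect; 0% = DMSO-treated cells and -100% = media-only wells without cells; nearly all actives have a fitted effect of over 55% in size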
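Read-out is CellTiter-Glo luminescence after 10 minutes at room temperature, following 48 hours' compound treatment of HT-1080-NT cells (750 cells/well, RPMI, 5% FBS, 37 degrees C).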
HT1080 IDH1KD tx: qHTS for induction of synthetic lethality in tumor cells producing 2HG: qHTS for the HT-1080-IDH1KD cell line; HT-1080 IDH1 knockdown viability, ATP luminescence, 48 h; Potency, µM (titrated, usually from 46.1 µM), without a hit: at the highest dose activity, negative = toxicity, actives largely listed as cytotoxic; actives 2% (n = 360,000); AID 686971, 2013;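 also: potency is read from the fitted curve at half-maximal effect; 0% = DMSO wells and -100% = cell-free medium wells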
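% activity derives from luminescence (CellTiter-Glo), normalised to DMSO and no-cell wells. HT-1080-IDH1KD cells, 750/well, had 48 h compound exposure at 37 °C.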
TDP1 cell noCPT: qHTS for Inhibitors of human tyrosyl-DNA phosphodiesterase 1 (TDP1): qHTS in cells in absence of CPT; DT40 Tdp1-/- hTDP1 cells, no CPT, ATP luminescence, 48 h; Potency, µM (titrated, usually from 46.2 µM), for inactives: at the top dose activity change, negative = growth inhibition, usual class: inhibitors; actives 15% (n = 420,000); AID 686978, 2013; also: potency is read from the fitted curve at half-maximal effect; nearly all actives have a fitted effect of over 55% in size
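Cells were dispensed at 400 per well, compounds added by pin tool, plates incubated ≥48 hr at 37 °C, then CellTiter-Glo added for 30 min at room temperature before luminescence reading. Line: DT40 Tdp1-/- complemented with hTDP1; camptothecin omitted.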
DT40 TDP1 CPT: qHTS for Inhibitors of human tyrosyl-DNA phosphodiesterase 1 (TDP1): qHTS in cells in presence of CPT; actives 12% (n = 420,000); chicken DT40 Tdp1-/-;hTDP1 cells + 20 nM CPT, ATP luminescence, 48 h; AID 686979, 2013; Potency, µM (series often up to 46.2 µM), for inactives: top-dose activity change, negative = growth inhibition, usual class: inhibitors; also: potency is read from the fitted curve at half-maximal effect; nearly all actives have a fitted effect of over 55% in size
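Cell growth measured by CellTiter-Glo luminescence after a minimum 48 h, 37 C compound exposure with 20 nM CPT in Tdp1-knockout DT40 cells stably expressing hTDP1, seeded 400/well; qHTS titration format.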
An asterisk follows results filed as active; [ ] = dose if it differs, or a comment. Rows were chosen to be rich in hits. Some 19% of all compounds tested hit in one or more screens of this group. Unless noted, calls follow the shape of the dose curve; as a rule, active = well fitted curve in the direction sought with a large enough effect; inconclusive = small, poorly fitted or top-dose-only effect, or another doubt; inactive = no such curve, though single readings can be large; an effect the other way counts as inactive or inconclusive. Unless noted, % is scaled to controls: 0 for no effect and ±100 for the full control effect.

What do the screens show for `Cc1ccc(C2=NN(S(C)(=O)=O)C(c3ccc4c(c3)OCO4)C2)cc1` (stereo not drawn)?
IL1B secr inh: 10; HT1080NT lethal: 2%; HT1080 IDH1KD tx: 2%; TDP1 cell noCPT: 13µM*; DT40 TDP1 CPT: 21µM*

How did OC(CN1CCCC1)c1ccccc1 (stereo not drawn) do in these assays?
TDP1 cell noCPT: -28%; DT40 TDP1 CPT: inconclusive

Results for Cc1ccc2[nH]c(C)c(CC(=O)NCc3ccccc3)c2c1 ?
IL1B secr inh: -4; HT1080NT lethal: -7%; HT1080 IDH1KD tx: -18%; TDP1 cell noCPT: inconclusive; DT40 TDP1 CPT: 0%

How did CCC(C)NCC(O)(c1ccc(Cl)cc1)c1ccc(Cl)cc1 (stereo not drawn) do in these assays?
IL1B secr inh: inconclusive; HT1080NT lethal: inconclusive; HT1080 IDH1KD tx: inconclusive; TDP1 cell noCPT: 23µM*; DT40 TDP1 CPT: 23µM*

How did FC(F)(F)c1cc(-c2ccccn2)nc2cc(-c3ccccc3)nn12 do in these assays?
IL1B secr inh: 1; HT1080NT lethal: 14%; HT1080 IDH1KD tx: 23%; TDP1 cell noCPT: -10%; DT40 TDP1 CPT: 1%

Results for CCN(CC)CCNC(=O)c1cc2c(=O)n(CC)c3ccccc3c2s1 ?
IL1B secr inh: -56*; HT1080NT lethal: -20%; HT1080 IDH1KD tx: -15%; TDP1 cell noCPT: 18µM*; DT40 TDP1 CPT: inconclusive

How did C/C(=N\NC(=O)CSCc1ccc([N+](=O)[O-])cc1)c1cccc(Br)c1 do in these assays?
IL1B secr inh: -8; HT1080NT lethal: -12%; HT1080 IDH1KD tx: -7%; TDP1 cell noCPT: 18µM*; DT40 TDP1 CPT: 10µM*

Results for CS(=O)(=O)c1ccc(S(=O)CC(=O)Oc2ccc(Cl)cc2)c([N+](=O)[O-])c1 (stereo not drawn) ?
IL1B secr inh: -99*; HT1080NT lethal: 23µM*; HT1080 IDH1KD tx: 18µM*; TDP1 cell noCPT: 0.58µM*; DT40 TDP1 CPT: 1.2µM*

Results for CC(C)c1ccc(NC(=O)COC(=O)CSc2nnc(N)s2)cc1 ?
IL1B secr inh: 6; HT1080NT lethal: -4%; HT1080 IDH1KD tx: -4%; TDP1 cell noCPT: -5%; DT40 TDP1 CPT: -15%

What do the screens show for `COc1cccc(-n2nnc3c(sc4nc(C)cc(C)c43)c2=O)c1`?
TDP1 cell noCPT: -15%; DT40 TDP1 CPT: -22%

What do the screens show for `CCC(CC)C(=O)Nc1cccc(-c2nc3ccccc3o2)c1`?
IL1B secr inh: -23; HT1080NT lethal: inconclusive; HT1080 IDH1KD tx: 15%[9.24 µM]; TDP1 cell noCPT: 16µM*; DT40 TDP1 CPT: inconclusive

What do the screens show for `CCOc1ccc(C2C=C(c3ccc(C)cc3)Nc3nnnn32)cc1` (stereo not drawn)?
IL1B secr inh: -19; HT1080NT lethal: inconclusive; HT1080 IDH1KD tx: 13µM*; TDP1 cell noCPT: 12µM*; DT40 TDP1 CPT: 9.2µM*

What do the screens show for `COc1ccc(C(=O)Nc2c(C)csc2C(=O)O)cc1`?
IL1B secr inh: 9; HT1080NT lethal: 14%; HT1080 IDH1KD tx: 12%; TDP1 cell noCPT: -17%; DT40 TDP1 CPT: 7%

What do the screens show for `CCOc1ccc(S(=O)(=O)N2CCN(C(=O)c3ccc(C)c(S(=O)(=O)N4CCOCC4)c3)CC2)cc1`?
IL1B secr inh: -4; HT1080NT lethal: -9%; HT1080 IDH1KD tx: -10%; TDP1 cell noCPT: 18µM*; DT40 TDP1 CPT: 26µM*

What do the screens show for `COc1cc2nc(Nc3ccc(C)c(Cl)c3)nc(N)c2cc1OC`?
IL1B secr inh: -94*; HT1080NT lethal: inconclusive; HT1080 IDH1KD tx: 13µM*; TDP1 cell noCPT: inconclusive; DT40 TDP1 CPT: inconclusive

Results for Cc1ccc(NC(=O)CN2C(=O)C(=O)N(C3CCCC3)C2=O)cc1Cl ?
IL1B secr inh: -2; HT1080NT lethal: 0%; HT1080 IDH1KD tx: 1%; TDP1 cell noCPT: 7%; DT40 TDP1 CPT: -13%

How did CCCC(C)C(=O)Nc1ncc(S(=O)(=O)c2ccc([N+](=O)[O-])cc2)s1 (stereo not drawn) do in these assays?
IL1B secr inh: 53; HT1080NT lethal: -8%; HT1080 IDH1KD tx: -14%; TDP1 cell noCPT: inconclusive; DT40 TDP1 CPT: 15µM*

Results for Cc1ccc(OCC(=O)Nc2ccccc2C(=O)OCc2cc(=O)n3ccsc3n2)cc1C ?
TDP1 cell noCPT: -14%; DT40 TDP1 CPT: -14%

What do the screens show for `COc1ccc(CCNC(=O)CCCn2c(=O)c3cccn3c3ccc(F)cc32)cc1OC`?
TDP1 cell noCPT: 12µM*; DT40 TDP1 CPT: 15µM*

What do the screens show for `COC(=O)[C@H](C(C)C)N(Cc1ccccc1)S(=O)(=O)CCN1CCN(c2ccccc2)CC1`?
IL1B secr inh: 19; HT1080NT lethal: 2%; HT1080 IDH1KD tx: -11%; TDP1 cell noCPT: inconclusive; DT40 TDP1 CPT: inconclusive

What do the screens show for `Cc1nn2c(=O)cc(COC(=O)c3cccc(NC(=O)c4cccs4)c3)nc2s1`?
TDP1 cell noCPT: 12µM*; DT40 TDP1 CPT: 12µM*

How did CCc1ccccc1NC(=O)c1sc2nc(C)cc(C)c2c1N do in these assays?
IL1B secr inh: inconclusive; HT1080NT lethal: -17%; HT1080 IDH1KD tx: -4%; TDP1 cell noCPT: inconclusive; DT40 TDP1 CPT: 18µM*

What do the screens show for `Cc1cccc(C(=O)NCC(=O)NC(C)CCc2ccccc2)c1` (stereo not drawn)?
IL1B secr inh: 0; HT1080NT lethal: 14%; HT1080 IDH1KD tx: 0%; TDP1 cell noCPT: 6%; DT40 TDP1 CPT: 1%

How did O=C(N/N=C/c1ccccn1)c1ccc(Cl)cc1 do in these assays?
IL1B secr inh: -101*; HT1080NT lethal: -21%; HT1080 IDH1KD tx: inconclusive; TDP1 cell noCPT: 12µM*; DT40 TDP1 CPT: 12µM*

What do the screens show for `CCOC(=O)[C@]12CCCC=C1N(Cc1ccc3c(c1)OCO3)C(=O)[C@H](CC(=O)NCCc1ccccc1OC)C2`?
IL1B secr inh: inconclusive; HT1080NT lethal: inconclusive; HT1080 IDH1KD tx: -28%; TDP1 cell noCPT: 16µM*; DT40 TDP1 CPT: inconclusive
